# Mito fusion act – inhibitors of mitochondrial division or activators of mitochondrial fusion. Potency, µM (series often up to 46.1 µM), without a hit: at the highest dose growth rescue (activation), most hits filed as activators. S. cerevisiae fusion-defective mutant growth rescue, CellTiterGlo 48 h. actives 0.23% (n = 320,000). AID 485298; also: % of control where 0% means no effect; nearly all actives have a fitted effect of over 45% in size
#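 Luminescent cell viability in 1536-well qHTS format served as the measure of rescued growth in ts fusion-mutant S. cerevisiae cultured on non-fermentable YPEG for 48 hours at 37C.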
# GLP-1R inv ag – GLP-1 receptor (human) inverse agonism | AID 624417 | actives 1.6% (n = 410,000) | HEK293 GLP-1R CRE-luciferase, luminescence, 24 h; GLP-1R form is constitutively active | Potency, µM (doses to about 38.3 µM), for inactives: at the top dose activity change, negative = inhibition, hits mostly inhibitors; also: % is scaled to controls: 0 for no effect and ±100 for the full control effect; nearly all actives have a fitted effect of over 55% in size
# Target sequence (P43220 whole entry, looked up): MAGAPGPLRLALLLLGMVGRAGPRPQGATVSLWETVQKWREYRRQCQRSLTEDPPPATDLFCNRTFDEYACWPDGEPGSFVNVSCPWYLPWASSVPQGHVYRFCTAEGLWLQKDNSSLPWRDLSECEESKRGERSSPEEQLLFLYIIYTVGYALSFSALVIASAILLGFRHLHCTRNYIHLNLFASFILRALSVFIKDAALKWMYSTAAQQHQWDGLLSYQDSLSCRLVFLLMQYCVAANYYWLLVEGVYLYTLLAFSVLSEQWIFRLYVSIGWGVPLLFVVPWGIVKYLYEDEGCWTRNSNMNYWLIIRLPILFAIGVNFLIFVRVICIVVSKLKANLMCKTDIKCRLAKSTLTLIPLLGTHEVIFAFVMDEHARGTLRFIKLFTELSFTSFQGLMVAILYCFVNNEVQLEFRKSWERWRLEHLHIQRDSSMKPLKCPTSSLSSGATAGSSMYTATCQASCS
#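 Assay principle: reduced luminescence from a cAMP-responsive reporter in HEK293 cells co-expressing a constitutively active GLP-1R. Conditions: 24 hr compound incubation, 37 deg C, 5% CO2.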
# GLP-1R agonist – activates the human GLP-1 receptor; P43220; HEK293 GLP-1R CRE-luciferase, luminescence, 4-6 h; cells express a hypersensitive GLP-1R form; Potency, µM (top dose mostly 45.6 µM), for the others: top-dose activation, usual class: activators; actives 0.007% (n = 380,000); AID 624172; also: % of control where 0% means no effect
# HEK293 tox – cytotoxicity in counter-screen for GLP-1R inverse agonists; HEK293 cAMP-luciferase reporter cells, luminescence, 24 h; Potency, µM (top dose mostly 38.3 µM), inactives show at the top dose activity change, negative = inhibition, actives largely listed as inhibitors; actives 0.13% (n = 410,000); AID 624418;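 also: loss of luciferase light is scored as toxicity; % is scaled to controls: 0 for no effect and ±100 for the full control effect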
#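 MLSMR compounds, 24 hr on cells at 37 deg C/5% CO2; luminescence after luciferase reagent (12 min RT). Inhibition counted as the undesired cytotoxic outcome.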
# BRCA1 expr act – activators of BRCA1 expression; MCF7-BRCA1-FFLuc reporter, luminescence, 48 h; response scale: scaled: vehicle 0%, 10 µM genistein 100%; actives 1.1% (n = 380,000); AID 624202; Potency, µM (series often up to 46.1 µM), for the others: at the top dose activation, most hits filed as activators; also: nearly all actives have a fitted effect of over 80% in size
#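 Quantitative HTS in MCF7 cells stably reporting BRCA1 expression via firefly luciferase. Compound treatment lasts 48 h at 37 °C in phenol-red free MEM. Activation is expressed relative to genistein at 10 microM and DMSO.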
# Starred values were filed as active, the others as inactive; ? = inconclusive; . = no result shown; ! = repeats disagree; [ ] = another dose, or the depositor's remark. This is a sample that favours compounds with a hit; in the whole collection about 2.8% have one here. Calls follow the shape of the dose curve; as a rule, active = well fitted curve in the direction sought with a large enough effect; inconclusive = small, poorly fitted or top-dose-only effect, or another doubt; inactive = no such curve, though single readings can be large; an effect the other way counts as inactive or inconclusive. Potency is read from the fitted curve at half-maximal effect.
SMILES,Mito fusion act,GLP-1R inv ag,GLP-1R agonist,HEK293 tox,BRCA1 expr act
COc1cc(OC)c(-c2nn3c(-c4n[nH]c5c4CCC5)nnc3s2)cc1OC,.,.,.,.,-26%
Cc1ncoc1C(=O)N1CCc2c([nH]c3ccccc23)C1c1ccccc1F (configuration not stated),-2%,-23%[7.66 µM],13%,1%[7.66 µM],-10%
Cc1ccccc1-c1nc(C(=O)NCC2CCCO2)cc2c1[nH]c1ccccc12 (configuration not stated),18%,10µM*,?,-19%,-70%
CC(Oc1ccc(F)cc1)C(=O)Nc1nc(-c2ccccn2)cs1 (configuration not stated),?,10µM*,10%,?,-78%
CC(=O)c1ccc2c(c1)C1C=CCC1C(c1cc3c(cc1Br)OCO3)N2 (configuration not stated),13µM*,?,12%,-21%,-46%
CCN(c1ccccc1)S(=O)(=O)c1cccc(C(=O)NCC2(N(C)C)CCCCC2)c1,0%,10µM*,-2%,-1%,-11%
Cc1ccc(O)c(CNc2ccccn2)c1,2%,43%,8%,-9%,16µM*
O=c1nc2sc3ccccc3n2c(=O)n1-c1ccc(Cl)c(Cl)c1,.,4%,.,2%,.
COC(=O)Cn1c(O)c(N=NC(=O)CNC(=O)c2ccncc2)c2ccccc21,7%,12%,-2%,-7%,-8%
COc1ccc(N2CCN(C(=O)NCc3noc4ccccc34)CC2)cc1,.,2%,.,-8%,.
CC(C)N=C(NS(=O)(=O)c1ccccc1)C(Cl)(Cl)Cl,?,4µM*,-7%,?,-82%
Cc1ccc(-n2c(SCc3ccccc3F)nc3[nH]ncc3c2=O)cc1Cl,.,?,2%,-23%,-75%
Cc1cccc(OCC(=O)NCC(=O)N/N=C/c2cc(Br)ccc2OCc2ccccc2)c1,?,15%,18%,-2%,8%
COc1ccc(/C=C2\SC(=S)N(CCCC(=O)Nc3ccc(O)cc3)C2=O)cc1,3%,?,-1%,?,-78%
CN(CC(=O)Nc1ccc(Cl)cc1)c1ccc(S(=O)(=O)N2CCCCC2)cc1[N+](=O)[O-],?,10µM*,-1%,-13%,-49%
CCOC(=O)N1CCN(C(c2ccc(F)cc2)c2sc3nc(C)nn3c2O)CC1 (configuration not stated),3%,0%,4%,-36%,4%
c1ccc(-c2noc(-c3ccno3)n2)nc1,2%,10%,8%,-17%,66%
COc1ccccc1/C=C/C=N/n1c(-c2ccccn2)n[nH]c1=S,4%,19%,-2%,2%,11µM*
CCNc1nc(NC(C)C)nc(SCCOc2ccc(C)cc2)n1,-2%,7.9µM*,33%,-1%,-34%
C[C@@H]1CN([C@@H](C)CO)C(=O)c2cc(NC(=O)C3CC3)ccc2O[C@@H]1CN(C)Cc1ccc(Cl)c(Cl)c1,.,11µM*,-1%,-24%,-53%
O=C(CSc1nnc(-c2ccccc2F)o1)N1CCCC1,1%,17%,0%,-1%,?
CC(=O)Nc1ccc(NC(=S)NC(=O)c2oc3ccccc3c2C)cc1,0%,6%,0%,-15%,26%
Cn1c(COc2ccccc2)nc2ccccc21,-8%,15%,22%,10%,10µM*
COc1ccc(OCC(=O)O/N=C(\N)Cc2ccc(Cl)cc2)cc1,5%,-27%,-3%,83%,12%
O=C(NCc1nc(-c2ccc(C(F)(F)F)cc2)no1)Nc1ccc(OC(F)(F)F)cc1,6%,2.8µM*,0%,?,-83%
SMILES,Mito fusion act,GLP-1R inv ag,GLP-1R agonist,HEK293 tox,BRCA1 expr act
COCCn1c(C)cc(C(=O)COC(=O)c2ccc(S(=O)(=O)N(C)C)cc2)c1C,.,-23%,8%,-11%,1%
COC(=O)C1=C(C)NC(=O)/C1=C\c1cc(C)n(-c2cc(C)cc(C)c2)c1C,11%,?,0%,?,-28%
CCOc1ccc(-c2cc(C(=O)Nc3ccc(C)c(NS(C)(=O)=O)c3)[nH]n2)c(C)c1,.,7.1µM*,-3%,?,-53%
COc1ccc(-c2cn(CC3CCCCC3)nn2)cc1,-1%,6%,2%,-19%,?
CC(=O)N1N=C(c2ccccc2)CC1c1ccc(F)cc1 (configuration not stated),2%,-28%,3%,3%,0%
CCOc1ccc(C(=O)Nc2ccc(N3CCN(C)CC3)cc2)cc1,1%,-3%,4%,-13%,48%
CCC(=O)Nc1ccc(NC(=O)c2ccco2)c(OC)c1,3%,76%,5%,16%,86%
O=C(NCCSc1c[nH]c2ccccc12)c1ccco1,1%,2%,6%,-5%,11%
O=C(NNC(=O)c1cc(-c2ccc(Cl)cc2Cl)nc2ccccc12)Nc1ccccc1,-2%,2.8µM*,-20%,9%,-74%
Cc1ccc(S(=O)(=O)CCC(=O)Nc2ccccc2Br)cc1,1%,-1%,-5%,11%,4%
COc1cc(OC)cc(C(=O)Nc2nc3ccc(S(C)(=O)=O)cc3s2)c1,1%,39%,9%,-2%,5.6µM*
Nc1nc(CSc2ncccn2)nc(Nc2ccccc2)n1,-1%,49%,3%,3%,4µM*
Cc1ccc(S(=O)(=O)N(Cc2ccccc2)c2ccccc2C(=O)Nc2ccccc2C(=O)NCc2ccco2)cc1,-1%,5µM*,-5%,15%,-21%
O=C(NNC(=O)C1CCN(Cc2ccc(F)cc2Cl)CC1)Nc1ccc([N+](=O)[O-])cc1,-4%,4µM*,0%,8%,-23%
O=C1N(Cc2cccnc2)C[C@@H]2C[C@@H](c3ccccc3C#Cc3ccccc3)N3CCC[C@@]123,-2%,?,9%,-28%,-31%
CCc1ccc(-n2nc(CO)c(C(=O)NCc3ccccc3Cl)n2)cc1,.,15%,.,2%,.
CCOC(=O)[C@H]1[C@H]2COc3ccc(Cl)cc3[C@@H]2N2C(=O)c3cc(F)c(F)cc3NC(=O)[C@@]12C,21%,10µM*,3%,6%,-55%
Cc1ccccc1OCC(O)Cn1c(=N)n(Cc2ccccc2)c2ccccc21 (configuration not stated),-13%,8.9µM*,-7%,?,-11%
COc1ccc(C2C(O)C(c3c[nH]c4ccccc34)=NN2C(=O)CCl)cc1 (configuration not stated),-4%,?,1%,11µM*,-88%
Cc1ccc(C(=O)Nc2ccc(Cl)cc2C(F)(F)F)c(Cl)c1,4%,?,20%,-10%,?
O=C(c1cc(-c2ccco2)on1)N1CCOCC1,-1%,4%,1%,7%,?
